Test results published in PubChem BioAssay AID1159580 (chemical genetic matrix, 2015).
The whole screen tested about 5,500 compounds, of which about 2,000 (36%) were called active. Roughly 18% stayed inconclusive and do not appear here. No stated cut-off is given here; in the data, active means normalized growth mostly below about 0.91 (no sharp cut-off); inconclusive means no clear call, values can overlap the other calls; inactive means mostly above about 0.92. This is one part of the list.

Assay: chemical genetic growth profiling, strain panel (AID 1159580);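 further: tested at 20 µM; growth read once vehicle control cultures reached saturation at 30 °C; 1 = growth at the plate median or of vehicle wells; lower values mean less growth of the strain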
Conditions: growth OD

Measured: normalized growth

Nc1cc(-c2ccncc2)c[nH]c1=O
active: S. cerevisiae deletion strains, locus YKL160W, strain elf1, active compounds read low 0.689 | S. cerevisiae deletion strains, locus YKR001C, strain vps1, active compounds read low 0.765 | S. cerevisiae deletion strains, locus YLL001W, strain dnm1, active compounds read low 0.687 | S. cerevisiae deletion strains, locus YLL026W, active compounds read low 0.826 | S. cerevisiae deletion strains, locus YLR027C, strain aat2, active compounds read low 0.831 | S. cerevisiae deletion strains, locus YLR221C, strain rsa3, active compounds read low 0.778 | S. cerevisiae deletion strains, locus YLR258W, strain gsy2, active compounds read low 0.673 | S. cerevisiae deletion strains, locus YLR320W, strain mms22, active compounds read low 0.273 | S. cerevisiae deletion strains, locus YLR330W, strain CHS5, active compounds read low 0.878 | S. cerevisiae deletion strains, locus YLR370C, strain arc18, active compounds read low 0.514 | S. cerevisiae deletion strains, locus YML016C, strain PPZ1, active compounds read low 0.899 | S. cerevisiae deletion strains, locus YMR058W, strain fet3, active compounds read low 0.871 | S. cerevisiae deletion strains, locus YMR205C, strain PFK2, active compounds read low 0.559 | S. cerevisiae deletion strains, locus YMR223W, strain ubp8, active compounds read low 0.848 | S. cerevisiae deletion strains, locus YNL071W, strain lat1, active compounds read low 0.39 | S. cerevisiae deletion strains, locus YNL209W, strain ssb2, active compounds read low 0.914 | S. cerevisiae deletion strains, locus YNL233W, strain BNI4, active compounds read low 0.82 | S. cerevisiae deletion strains, locus YNL248C, strain rpa49, active compounds read low 0.517 | S. cerevisiae deletion strains, locus YNL307C, strain MCK1, active compounds read low 0.163 | S. cerevisiae deletion strains, locus YNR049C, strain mso1, active compounds read low 0.889 | S. cerevisiae deletion strains, locus YOR061W, strain CKA2, active compounds read low 0.887 | S. cerevisiae deletion strains, locus YOR070C, strain gyp1, active compounds read low 0.814 | S. cerevisiae deletion strains, locus YOR083W, strain WHI5, active compounds read low 0.858 | S. cerevisiae deletion strains, locus YOR106W, strain vam3, active compounds read low 0.587 | S. cerevisiae deletion strains, locus YOR136W, strain idh2, active compounds read low 0.899 | S. cerevisiae deletion strains, locus YOR265W, strain rbl2, active compounds read low 0.768 | S. cerevisiae deletion strains, locus YOR270C, strain vph1, active compounds read low 0.451 | S. cerevisiae deletion strains, locus YPL051W, strain arl3, active compounds read low 0.792 | S. cerevisiae deletion strains, locus YPL106C, strain sse1, active compounds read low 0.555 | S. cerevisiae deletion strains, locus YPL240C, strain hsp82, active compounds read low 0.839 | S. cerevisiae deletion strains, locus YPR163C, strain tif3, active compounds read low 0.603 | S. cerevisiae deletion strains, strain wtn01, active compounds read low 0.848
inactive: S. cerevisiae deletion strains, locus YJR043C, strain POL32, active compounds read low 0.89 | S. cerevisiae deletion strains, locus YJR066W, strain TOR1, active compounds read low 0.973 | S. cerevisiae deletion strains, locus YJR075W, strain HOC1, active compounds read low 0.942 | S. cerevisiae deletion strains, locus YKL009W, strain mrt4, active compounds read low 0.977 | S. cerevisiae deletion strains, locus YKL068W, active compounds read low 0.977 | S. cerevisiae deletion strains, locus YKL085W, strain MDH1 (second series), active compounds read low 0.989 | S. cerevisiae deletion strains, locus YKL085W, strain MDH1, active compounds read low 0.989 | S. cerevisiae deletion strains, locus YKL190W, strain CNB1, active compounds read low 0.974 | S. cerevisiae deletion strains, locus YKR026C, strain gcn3, active compounds read low 0.947 | S. cerevisiae deletion strains, locus YKR091W, strain srl3, active compounds read low 0.976 | S. cerevisiae deletion strains, locus YLL041C, strain sdh2, active compounds read low 0.933 | S. cerevisiae deletion strains, locus YLR039C, strain RIC1, active compounds read low 0.981 | S. cerevisiae deletion strains, locus YLR058C, strain SHM2, active compounds read low 0.975 | S. cerevisiae deletion strains, locus YLR102C, strain apc9, active compounds read low 0.983 | S. cerevisiae deletion strains, locus YLR113W, strain HOG1, active compounds read low 1.02 | S. cerevisiae deletion strains, locus YLR262C, strain YPT6 (second series), active compounds read low 1.01 | S. cerevisiae deletion strains, locus YLR262C, strain YPT6, active compounds read low 0.978 | S. cerevisiae deletion strains, locus YLR268W, strain sec22, active compounds read low 0.908 | S. cerevisiae deletion strains, locus YLR342W, strain FKS1 (second series), active compounds read low 0.87 | S. cerevisiae deletion strains, locus YLR342W, strain FKS1, active compounds read low 0.952 | S. cerevisiae deletion strains, locus YLR357W, strain rsc2, active compounds read low 0.972 | S. cerevisiae deletion strains, locus YLR384C, strain iki3, active compounds read low 0.966 | S. cerevisiae deletion strains, locus YLR418C, strain cdc73, active compounds read low 0.882 | S. cerevisiae deletion strains, locus YML032C, strain rad52, active compounds read low 0.986 | S. cerevisiae deletion strains, locus YML120C, strain ndi1, active compounds read low 0.979 | S. cerevisiae deletion strains, locus YML124C, strain tub3, active compounds read low 0.971 | S. cerevisiae deletion strains, locus YMR078C, strain ctf18, active compounds read low 0.949 | S. cerevisiae deletion strains, locus YMR125W, strain sto1, active compounds read low 0.955 | S. cerevisiae deletion strains, locus YMR129W, active compounds read low 0.955 | S. cerevisiae deletion strains, locus YMR231W, strain pep5, active compounds read low 0.965 | S. cerevisiae deletion strains, locus YMR263W, strain SAP30, active compounds read low 0.977 | S. cerevisiae deletion strains, locus YMR307W, strain GAS1, active compounds read low 0.937 | S. cerevisiae deletion strains, locus YNL067W, strain RPL9B, active compounds read low 0.888 | S. cerevisiae deletion strains, locus YNL183C, strain NPR1, active compounds read low 0.977 | S. cerevisiae deletion strains, locus YNL250W, strain rad50, active compounds read low 0.963 | S. cerevisiae deletion strains, locus YNL271C, strain bni1, active compounds read low 0.989 | S. cerevisiae deletion strains, locus YNL298W, strain CLA4, active compounds read low 0.988 | S. cerevisiae deletion strains, locus YNL322C, strain KRE1 (second series), active compounds read low 0.907 | S. cerevisiae deletion strains, locus YNR052C, strain pop2, active compounds read low 0.994 | S. cerevisiae deletion strains, locus YOL006C, strain TOP1, active compounds read low 0.573 | S. cerevisiae deletion strains, locus YOL012C, strain htz1 0.865 | S. cerevisiae deletion strains, locus YOL147C, strain pex11, active compounds read low 0.979 | S. cerevisiae deletion strains, locus YOR001W, strain rrp6, active compounds read low 0.967 | S. cerevisiae deletion strains, locus YOR069W, strain VPS5, active compounds read low 0.967 | S. cerevisiae deletion strains, locus YOR080W, strain dia2, active compounds read low 0.965 | S. cerevisiae deletion strains, locus YOR144C, strain elg1, active compounds read low 0.986 | S. cerevisiae deletion strains, locus YOR184W, strain ser1, active compounds read low 0.893 | S. cerevisiae deletion strains, locus YOR231W, strain MKK1, active compounds read low 1.01 | S. cerevisiae deletion strains, locus YOR290C, strain snf2, active compounds read low 0.91 | S. cerevisiae deletion strains, locus YOR316C, strain cot1, active compounds read low 0.98 | S. cerevisiae deletion strains, locus YPL078C, strain atp4, active compounds read low 0.973 | S. cerevisiae deletion strains, locus YPL241C, strain CIN2, active compounds read low 0.993 | S. cerevisiae deletion strains, locus YPL256C, strain CLN2, active compounds read low 1.08 | S. cerevisiae deletion strains, locus YPR119W, strain clb2, active compounds read low 0.987 | S. cerevisiae deletion strains, locus YPR141C, strain kar3, active compounds read low 0.972 | S. cerevisiae deletion strains, locus YPR167C, strain met16, active compounds read low 0.928 | S. cerevisiae strains, strain wild type, active compounds read low 0.958
